Columns and labels:
Assay in all cases: DAPPL (digital affinity profiling via proximity ligation, sequencing); 10 mM Tris-HCl pH 7.5, 50 mM NaCl, 1 mM DTT, 4% glycerol, room temperature, 30 min; GST-TFs on glutathione beads, 16-mer random dsDNA library, 0.1% formaldehyde crosslink after washing; high values mean tight binding
[1] = biological target: T1, FLI1 (Homo sapiens, UniProt Q01543 1-452); settings: protein: recombinant; tags: N-terminal GST; dsDNA, one strand shown
T1 sequence: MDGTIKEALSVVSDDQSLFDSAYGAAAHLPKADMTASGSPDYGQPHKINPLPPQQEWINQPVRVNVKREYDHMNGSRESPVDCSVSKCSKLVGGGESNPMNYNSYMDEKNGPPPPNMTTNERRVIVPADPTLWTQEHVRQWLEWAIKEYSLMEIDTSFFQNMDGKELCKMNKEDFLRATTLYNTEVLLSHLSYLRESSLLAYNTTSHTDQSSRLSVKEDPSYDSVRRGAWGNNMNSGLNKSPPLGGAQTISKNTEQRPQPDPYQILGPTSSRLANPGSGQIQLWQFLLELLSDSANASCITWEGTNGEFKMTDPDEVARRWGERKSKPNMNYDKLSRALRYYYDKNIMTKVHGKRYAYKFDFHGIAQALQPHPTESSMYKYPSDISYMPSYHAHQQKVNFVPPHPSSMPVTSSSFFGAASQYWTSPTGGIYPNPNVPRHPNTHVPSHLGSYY
In short: (§1)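 After expression in yeast as GST fusions, human transcription factors were bound to glutathione beads, DNA-barcoded and mixed with a tag-only sample. The pools were incubated with 200 nmole of a 16-mer random double-stranded DNA library in Tris/NaCl/DTT/glycerol buffer (30 min, room temperature), washed and crosslinked with 0.1% formaldehyde. Proximity ligation with BsaI/T4 ligase ran for 1 h at 37 °C, before PCR amplification and sequencing on an Illumina NextSeq500. Binding signal is a hexamer's read frequency for a factor divided by its frequency for the tag-only sample.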

[2] = biological target: T2, ELK1 (Homo sapiens, UniProt P19419 1-428); settings: protein: recombinant; tags: N-terminal GST; dsDNA, one strand shown
T2 sequence: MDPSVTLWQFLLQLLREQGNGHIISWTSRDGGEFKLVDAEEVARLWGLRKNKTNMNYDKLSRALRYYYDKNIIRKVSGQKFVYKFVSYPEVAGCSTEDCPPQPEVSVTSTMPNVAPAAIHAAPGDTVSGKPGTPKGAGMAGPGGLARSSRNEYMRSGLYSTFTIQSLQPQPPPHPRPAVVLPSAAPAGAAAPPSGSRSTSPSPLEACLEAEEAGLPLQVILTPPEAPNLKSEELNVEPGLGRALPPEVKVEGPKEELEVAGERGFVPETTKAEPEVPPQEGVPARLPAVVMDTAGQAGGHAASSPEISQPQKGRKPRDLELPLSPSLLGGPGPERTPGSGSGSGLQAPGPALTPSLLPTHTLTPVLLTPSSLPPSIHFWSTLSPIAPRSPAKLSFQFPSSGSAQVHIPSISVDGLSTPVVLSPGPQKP
In short: as §1

[3] = biological target: T3, GABPA (Homo sapiens, UniProt Q06546 1-454); settings: protein: recombinant; tags: N-terminal GST; dsDNA, one strand shown
T3 sequence: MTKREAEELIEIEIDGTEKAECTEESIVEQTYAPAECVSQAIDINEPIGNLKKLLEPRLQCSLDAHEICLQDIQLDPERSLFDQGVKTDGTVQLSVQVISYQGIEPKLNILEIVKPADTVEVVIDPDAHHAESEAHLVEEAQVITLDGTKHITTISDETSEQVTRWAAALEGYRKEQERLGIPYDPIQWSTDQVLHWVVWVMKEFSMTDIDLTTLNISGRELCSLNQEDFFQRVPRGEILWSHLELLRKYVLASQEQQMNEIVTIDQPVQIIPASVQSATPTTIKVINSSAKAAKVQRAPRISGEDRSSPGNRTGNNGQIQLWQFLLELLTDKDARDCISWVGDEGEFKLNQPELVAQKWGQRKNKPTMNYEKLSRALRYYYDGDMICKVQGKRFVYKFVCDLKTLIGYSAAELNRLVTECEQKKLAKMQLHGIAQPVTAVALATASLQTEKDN
In short: as §1

[4] = biological target: T4, ERG (Homo sapiens, UniProt P11308 1-479); settings: protein: recombinant; tags: N-terminal GST; dsDNA, one strand shown
T4 sequence: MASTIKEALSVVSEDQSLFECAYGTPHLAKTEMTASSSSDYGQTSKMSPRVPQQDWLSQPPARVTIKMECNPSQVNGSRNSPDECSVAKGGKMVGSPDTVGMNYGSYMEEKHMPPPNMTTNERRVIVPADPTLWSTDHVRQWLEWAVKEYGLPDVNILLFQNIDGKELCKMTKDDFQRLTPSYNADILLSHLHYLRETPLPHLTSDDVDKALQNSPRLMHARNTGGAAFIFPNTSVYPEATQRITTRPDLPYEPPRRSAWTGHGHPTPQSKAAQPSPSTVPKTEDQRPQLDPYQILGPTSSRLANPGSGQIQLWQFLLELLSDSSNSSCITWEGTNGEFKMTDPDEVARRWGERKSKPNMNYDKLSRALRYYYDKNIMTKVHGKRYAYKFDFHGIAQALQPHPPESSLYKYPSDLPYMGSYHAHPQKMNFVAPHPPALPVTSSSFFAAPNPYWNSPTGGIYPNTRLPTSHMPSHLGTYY
In short: as §1

[5] = biological target: ELF1 (Homo sapiens, UniProt P32519 1-619); settings: protein: recombinant; tags: N-terminal GST; dsDNA, one strand shown
In short: as §1

[6] = biological target: T5, EHF (Homo sapiens, UniProt Q9NZC4 1-300); settings: protein: recombinant; tags: N-terminal GST; dsDNA, one strand shown
T5 sequence: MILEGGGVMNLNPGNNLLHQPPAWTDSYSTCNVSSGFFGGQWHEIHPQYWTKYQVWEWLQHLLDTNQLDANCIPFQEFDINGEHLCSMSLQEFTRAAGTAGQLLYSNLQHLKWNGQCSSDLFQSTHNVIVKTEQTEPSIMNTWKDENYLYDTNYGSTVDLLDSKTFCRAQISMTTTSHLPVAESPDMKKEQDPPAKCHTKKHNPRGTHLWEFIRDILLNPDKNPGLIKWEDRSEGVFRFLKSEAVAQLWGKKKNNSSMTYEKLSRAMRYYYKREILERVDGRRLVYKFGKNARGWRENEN
In short: as §1

[7] = biological target: SPI1 (Homo sapiens, UniProt P17947 1-270); settings: protein: recombinant; tags: N-terminal GST; dsDNA, one strand shown
In short: as §1

[8] = biological target: SPIB (Homo sapiens, UniProt Q01892 1-262); settings: protein: recombinant; tags: N-terminal GST; dsDNA, one strand shown
In short: as §1

[9] = biological target: T6, ELK3 (Homo sapiens, UniProt P41970 1-407); settings: protein: recombinant; tags: N-terminal GST; dsDNA, one strand shown
T6 sequence: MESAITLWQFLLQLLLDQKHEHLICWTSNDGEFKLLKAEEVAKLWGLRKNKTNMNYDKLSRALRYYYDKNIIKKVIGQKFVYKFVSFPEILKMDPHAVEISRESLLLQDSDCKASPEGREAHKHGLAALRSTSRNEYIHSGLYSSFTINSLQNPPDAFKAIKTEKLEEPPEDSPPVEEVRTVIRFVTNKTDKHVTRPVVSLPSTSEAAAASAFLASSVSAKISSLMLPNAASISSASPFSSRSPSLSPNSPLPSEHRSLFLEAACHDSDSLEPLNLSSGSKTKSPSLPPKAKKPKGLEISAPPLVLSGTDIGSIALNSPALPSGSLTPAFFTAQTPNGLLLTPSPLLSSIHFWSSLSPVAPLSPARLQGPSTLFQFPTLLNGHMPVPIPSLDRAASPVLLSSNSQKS
In short: as §1

[10] = biological target: T7, FEV (Homo sapiens, UniProt Q99581 1-238); settings: protein: recombinant; tags: N-terminal GST; dsDNA, one strand shown
T7 sequence: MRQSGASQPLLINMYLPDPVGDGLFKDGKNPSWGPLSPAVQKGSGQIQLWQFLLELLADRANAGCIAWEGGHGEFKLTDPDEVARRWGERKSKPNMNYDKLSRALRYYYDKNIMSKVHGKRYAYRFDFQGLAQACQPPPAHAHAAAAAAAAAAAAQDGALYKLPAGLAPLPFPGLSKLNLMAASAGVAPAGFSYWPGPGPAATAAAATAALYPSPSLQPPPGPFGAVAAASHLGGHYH
In short: as §1

[11] = biological target: ETV5 (Homo sapiens, UniProt P41161 1-510); settings: protein: recombinant; tags: N-terminal GST; dsDNA, one strand shown
In short: as §1

[12] = biological target: HSF1 (Homo sapiens, UniProt Q00613 1-529); settings: protein: recombinant; tags: N-terminal GST; chain copies: 3; dsDNA, one strand shown
In short: as §1

[13] = biological target: T8, SPIC (Homo sapiens, UniProt Q8N5J4 1-248); settings: protein: recombinant; tags: N-terminal GST; dsDNA, one strand shown
T8 sequence: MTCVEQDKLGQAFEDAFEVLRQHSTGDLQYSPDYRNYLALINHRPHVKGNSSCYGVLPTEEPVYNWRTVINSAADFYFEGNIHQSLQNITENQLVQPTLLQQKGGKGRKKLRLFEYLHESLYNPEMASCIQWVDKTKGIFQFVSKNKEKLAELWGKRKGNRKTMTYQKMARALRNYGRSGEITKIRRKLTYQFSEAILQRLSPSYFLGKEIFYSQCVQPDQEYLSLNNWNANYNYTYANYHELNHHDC
In short: as §1

[14] = biological target: ELF4 (Homo sapiens, UniProt Q99607 1-663); settings: protein: recombinant; tags: N-terminal GST; dsDNA, one strand shown
In short: as §1

[15] = biological target: T9, ELK4 (Homo sapiens, UniProt P28324-2 1-405); settings: protein: recombinant; tags: N-terminal GST; dsDNA, one strand shown
T9 sequence: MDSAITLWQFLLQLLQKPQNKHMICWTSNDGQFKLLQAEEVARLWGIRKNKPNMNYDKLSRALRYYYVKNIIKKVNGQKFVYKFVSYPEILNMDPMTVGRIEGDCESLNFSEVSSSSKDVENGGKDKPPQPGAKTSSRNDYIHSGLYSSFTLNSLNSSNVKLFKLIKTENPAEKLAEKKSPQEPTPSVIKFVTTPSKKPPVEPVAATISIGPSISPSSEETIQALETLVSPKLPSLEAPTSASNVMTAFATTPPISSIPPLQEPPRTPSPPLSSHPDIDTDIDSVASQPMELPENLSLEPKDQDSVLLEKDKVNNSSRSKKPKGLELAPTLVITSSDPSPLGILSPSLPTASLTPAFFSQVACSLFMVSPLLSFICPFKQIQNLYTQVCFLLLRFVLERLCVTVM
In short: as §1

[16] = biological target: T10, ELF3 (Homo sapiens, UniProt P78545 1-371); settings: protein: recombinant; tags: N-terminal GST; dsDNA, one strand shown
T10 sequence: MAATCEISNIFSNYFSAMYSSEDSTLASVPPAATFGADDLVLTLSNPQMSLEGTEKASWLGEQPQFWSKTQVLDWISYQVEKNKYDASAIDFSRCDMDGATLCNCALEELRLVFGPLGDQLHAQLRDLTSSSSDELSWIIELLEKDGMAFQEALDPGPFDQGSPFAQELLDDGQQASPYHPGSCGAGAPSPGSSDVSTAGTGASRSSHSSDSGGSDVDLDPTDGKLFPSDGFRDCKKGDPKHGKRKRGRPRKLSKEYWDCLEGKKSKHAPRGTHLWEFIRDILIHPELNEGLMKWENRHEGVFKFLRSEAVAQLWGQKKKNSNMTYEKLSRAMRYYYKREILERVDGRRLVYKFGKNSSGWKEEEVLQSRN
In short: as §1

[17] = biological target: ETV1 (Homo sapiens, UniProt P50549 1-477); settings: protein: recombinant; tags: N-terminal GST; dsDNA, one strand shown
In short: as §1

[18] = biological target: CRX (Homo sapiens, UniProt O43186 1-299); settings: protein: recombinant; tags: N-terminal GST; dsDNA, one strand shown
In short: as §1

Sequence of HSF1 (Q00613 whole entry): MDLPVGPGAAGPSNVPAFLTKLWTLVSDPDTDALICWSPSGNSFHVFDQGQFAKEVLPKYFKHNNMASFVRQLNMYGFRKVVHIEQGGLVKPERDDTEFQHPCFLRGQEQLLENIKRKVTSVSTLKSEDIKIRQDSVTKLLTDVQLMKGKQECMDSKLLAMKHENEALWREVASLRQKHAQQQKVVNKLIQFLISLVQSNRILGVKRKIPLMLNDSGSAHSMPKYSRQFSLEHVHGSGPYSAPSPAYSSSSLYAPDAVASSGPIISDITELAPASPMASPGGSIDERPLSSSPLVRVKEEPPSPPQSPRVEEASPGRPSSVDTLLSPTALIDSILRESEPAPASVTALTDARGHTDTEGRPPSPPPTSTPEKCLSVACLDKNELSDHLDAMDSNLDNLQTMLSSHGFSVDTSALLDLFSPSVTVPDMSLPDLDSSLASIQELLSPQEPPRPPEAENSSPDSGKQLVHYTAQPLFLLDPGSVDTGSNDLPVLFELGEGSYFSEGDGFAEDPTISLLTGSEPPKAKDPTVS
Sequence of ETV5 (P41161 whole entry): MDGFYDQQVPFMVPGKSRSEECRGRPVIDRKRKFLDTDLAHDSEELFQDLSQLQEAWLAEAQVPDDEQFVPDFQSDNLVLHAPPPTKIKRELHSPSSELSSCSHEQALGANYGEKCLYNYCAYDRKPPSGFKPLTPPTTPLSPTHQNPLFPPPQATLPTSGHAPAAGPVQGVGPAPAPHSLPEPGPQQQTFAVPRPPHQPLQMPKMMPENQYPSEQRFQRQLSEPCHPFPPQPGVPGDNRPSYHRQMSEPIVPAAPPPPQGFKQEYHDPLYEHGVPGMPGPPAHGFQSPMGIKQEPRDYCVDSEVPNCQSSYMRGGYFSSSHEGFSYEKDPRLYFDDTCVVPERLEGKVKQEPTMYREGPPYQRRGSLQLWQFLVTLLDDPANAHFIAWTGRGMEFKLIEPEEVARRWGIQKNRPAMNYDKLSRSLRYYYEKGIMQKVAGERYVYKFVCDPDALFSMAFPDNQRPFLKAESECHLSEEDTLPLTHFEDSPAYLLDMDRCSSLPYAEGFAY
Sequence of SPIB (Q01892 whole entry): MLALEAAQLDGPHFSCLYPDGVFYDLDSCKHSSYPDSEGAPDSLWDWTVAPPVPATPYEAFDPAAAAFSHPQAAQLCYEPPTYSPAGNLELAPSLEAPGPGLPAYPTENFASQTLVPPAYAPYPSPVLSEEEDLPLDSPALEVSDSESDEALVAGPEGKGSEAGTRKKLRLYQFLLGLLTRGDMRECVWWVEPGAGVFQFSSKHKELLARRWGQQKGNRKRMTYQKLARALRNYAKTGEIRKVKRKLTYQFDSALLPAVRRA
Sequence of ELF1 (P32519 whole entry): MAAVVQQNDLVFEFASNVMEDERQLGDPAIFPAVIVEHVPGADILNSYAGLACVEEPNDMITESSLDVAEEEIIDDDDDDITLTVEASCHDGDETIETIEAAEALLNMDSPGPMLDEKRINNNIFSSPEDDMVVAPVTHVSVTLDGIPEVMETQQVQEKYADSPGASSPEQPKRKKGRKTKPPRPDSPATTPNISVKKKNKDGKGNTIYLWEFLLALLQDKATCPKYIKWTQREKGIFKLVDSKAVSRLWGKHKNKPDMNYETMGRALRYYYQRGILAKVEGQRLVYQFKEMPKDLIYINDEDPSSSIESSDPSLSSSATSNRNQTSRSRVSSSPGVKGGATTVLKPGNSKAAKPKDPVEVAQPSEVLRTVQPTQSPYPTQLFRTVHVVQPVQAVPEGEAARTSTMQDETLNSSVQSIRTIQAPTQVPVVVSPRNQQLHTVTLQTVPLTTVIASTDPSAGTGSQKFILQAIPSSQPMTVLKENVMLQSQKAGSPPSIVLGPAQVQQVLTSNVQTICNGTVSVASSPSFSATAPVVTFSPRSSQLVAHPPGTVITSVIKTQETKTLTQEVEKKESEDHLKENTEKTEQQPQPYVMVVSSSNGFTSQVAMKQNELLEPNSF
Sequence of ETV1 (P50549 whole entry): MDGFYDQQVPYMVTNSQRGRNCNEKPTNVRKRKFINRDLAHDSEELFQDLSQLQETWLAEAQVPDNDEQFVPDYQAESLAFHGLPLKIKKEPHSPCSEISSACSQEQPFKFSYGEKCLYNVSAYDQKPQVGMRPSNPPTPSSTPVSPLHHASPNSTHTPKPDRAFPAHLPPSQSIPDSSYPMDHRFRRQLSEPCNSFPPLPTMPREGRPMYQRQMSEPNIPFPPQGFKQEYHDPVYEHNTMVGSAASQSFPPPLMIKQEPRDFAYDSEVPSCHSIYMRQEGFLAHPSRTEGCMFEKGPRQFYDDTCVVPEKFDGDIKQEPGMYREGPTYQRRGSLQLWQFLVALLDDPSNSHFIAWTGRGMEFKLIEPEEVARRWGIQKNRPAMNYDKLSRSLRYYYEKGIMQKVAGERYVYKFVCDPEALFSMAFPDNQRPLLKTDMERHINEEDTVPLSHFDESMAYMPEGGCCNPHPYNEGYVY
Sequence of ELF4 (Q99607 whole entry): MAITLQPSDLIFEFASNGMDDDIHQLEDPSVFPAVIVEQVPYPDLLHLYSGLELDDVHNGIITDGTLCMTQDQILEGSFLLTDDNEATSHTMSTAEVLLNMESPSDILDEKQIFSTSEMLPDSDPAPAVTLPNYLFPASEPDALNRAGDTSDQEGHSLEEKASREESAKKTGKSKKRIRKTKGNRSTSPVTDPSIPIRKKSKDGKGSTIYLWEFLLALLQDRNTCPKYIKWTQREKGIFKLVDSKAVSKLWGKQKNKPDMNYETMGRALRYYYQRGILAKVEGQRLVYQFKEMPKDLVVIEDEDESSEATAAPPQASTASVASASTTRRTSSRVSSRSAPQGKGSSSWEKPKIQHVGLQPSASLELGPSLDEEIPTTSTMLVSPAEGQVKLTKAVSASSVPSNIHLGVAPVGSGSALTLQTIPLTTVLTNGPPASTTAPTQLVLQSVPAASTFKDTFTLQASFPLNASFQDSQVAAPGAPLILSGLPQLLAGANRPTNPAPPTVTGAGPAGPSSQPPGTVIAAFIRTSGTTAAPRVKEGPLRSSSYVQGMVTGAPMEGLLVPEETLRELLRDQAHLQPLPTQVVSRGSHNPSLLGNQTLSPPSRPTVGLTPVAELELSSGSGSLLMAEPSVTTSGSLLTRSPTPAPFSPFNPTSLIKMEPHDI
Sequence of CRX (O43186 whole entry): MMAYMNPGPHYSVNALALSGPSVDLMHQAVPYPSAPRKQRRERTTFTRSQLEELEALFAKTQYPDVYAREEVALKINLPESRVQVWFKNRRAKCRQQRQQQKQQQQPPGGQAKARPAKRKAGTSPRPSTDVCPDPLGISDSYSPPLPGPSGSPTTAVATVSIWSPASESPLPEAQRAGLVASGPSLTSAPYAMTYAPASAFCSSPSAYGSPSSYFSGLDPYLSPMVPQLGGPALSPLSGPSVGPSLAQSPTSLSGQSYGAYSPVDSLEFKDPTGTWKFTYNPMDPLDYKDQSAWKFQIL

Row | Sequence | binding signal [1] | binding signal [2] | binding signal [3] | binding signal [4] | binding signal [5] | binding signal [6] | binding signal [7] | binding signal [8] | binding signal [9] | binding signal [10] | binding signal [11] | binding signal [12] | binding signal [13] | binding signal [14] | binding signal [15] | binding signal [16] | binding signal [17] | binding signal [18]
1 | CGCTCG | 1.17 fold enrichment (6-mer frequency, TF over GST control) | 1.08 fold enrichment (6-mer frequency, TF over GST control) | 1.11 fold enrichment (6-mer frequency, TF over GST control) | 1.05 fold enrichment (6-mer frequency, TF over GST control) | 1.19 fold enrichment (6-mer frequency, TF over GST control) | 1.04 fold enrichment (6-mer frequency, TF over GST control) | 1.08 fold enrichment (6-mer frequency, TF over GST control) | 1.12 fold enrichment (6-mer frequency, TF over GST control) | 1.11 fold enrichment (6-mer frequency, TF over GST control) | 1.08 fold enrichment (6-mer frequency, TF over GST control) | 1.05 fold enrichment (6-mer frequency, TF over GST control) | 1.16 fold enrichment (6-mer frequency, TF over GST control) | 1.24 fold enrichment (6-mer frequency, TF over GST control) | 1.17 fold enrichment (6-mer frequency, TF over GST control) | 1.13 fold enrichment (6-mer frequency, TF over GST control) | 1.35 fold enrichment (6-mer frequency, TF over GST control) | 1.09 fold enrichment (6-mer frequency, TF over GST control) | –
2 | TAACTC | 1.3 fold enrichment (6-mer frequency, TF over GST control) | 1.22 fold enrichment (6-mer frequency, TF over GST control) | 1.23 fold enrichment (6-mer frequency, TF over GST control) | 1.11 fold enrichment (6-mer frequency, TF over GST control) | 1.29 fold enrichment (6-mer frequency, TF over GST control) | 1.16 fold enrichment (6-mer frequency, TF over GST control) | 1.18 fold enrichment (6-mer frequency, TF over GST control) | 1.21 fold enrichment (6-mer frequency, TF over GST control) | 1.18 fold enrichment (6-mer frequency, TF over GST control) | 1.1 fold enrichment (6-mer frequency, TF over GST control) | 1.21 fold enrichment (6-mer frequency, TF over GST control) | 1.34 fold enrichment (6-mer frequency, TF over GST control) | 1.25 fold enrichment (6-mer frequency, TF over GST control) | 1.29 fold enrichment (6-mer frequency, TF over GST control) | 1.34 fold enrichment (6-mer frequency, TF over GST control) | – | 1.23 fold enrichment (6-mer frequency, TF over GST control) | 1.58 fold enrichment (6-mer frequency, TF over GST control)

From PMC7862700, “An all-to-all approach to the identification of sequence-specific readers for epigenetic DNA modifications on cytosine”
